In the library only some 7% were active in any assay of this set; here they are far more common.
Integrin act MD = activators of alpha7 integrin expression for muscular dystrophy; alpha7betagal myoblasts, beta-gal FDG fluorescence, 48 h; Potency, µM (titrated, usually from 38.3 µM), for inactives: at the highest dose activation, most hits filed as activators; 350,000 compounds, 0.064% hits; AID 624291;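 further: potency means the concentration at half of the fitted maximal effect; 100% = response of the positive control SU9516; nearly all actives have a fitted effect of over 60% in size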
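Alpha7betagal+/- myoblasts (passage 13) were plated 16-24 hr, then exposed to compounds (1:260 dilution of DMSO stock) for 48 hours at 37C. After MPER lysis, β-galactosidase reporter activity was read as FDG fluorescence (ex 480/em 540) after 30 minutes.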
ATXN2 expr inh = ATXN2 expression inhibition | HEK-293 ATXN2-luciferase reporter, luminescence, 24 h | Potency, µM (top dose mostly 57 µM), for the others: at the highest dose activity change, negative = inhibition, actives largely listed as inhibitors | 360,000 compounds, 0.72% hits | AID 1745845; further: potency means the concentration at half of the fitted maximal effect; on the % scale 0 is the no-effect control and ±100 the full control effect; nearly all actives have a fitted effect of over 55% in size
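ATXN2-luciferase reporter cells (luciferase flanked by upstream and downstream ATXN2 gene portions) were treated 24 h at 37 °C with compounds at up to 57 uM. SteadyGlo luminescence gave expression; GF-AFC fluorescence gave viability.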
D3 ag = agonists of human D3 dopamine receptor | P35462 | D3R DiscoveRx beta-arrestin cells, luminescence, 90 min | max activation, % | 410,000 compounds, 0.58% hits | AID 652048; in the data active means max activation above about 30%; further: 0% is about no effect
Target sequence (P35462 whole entry, looked up): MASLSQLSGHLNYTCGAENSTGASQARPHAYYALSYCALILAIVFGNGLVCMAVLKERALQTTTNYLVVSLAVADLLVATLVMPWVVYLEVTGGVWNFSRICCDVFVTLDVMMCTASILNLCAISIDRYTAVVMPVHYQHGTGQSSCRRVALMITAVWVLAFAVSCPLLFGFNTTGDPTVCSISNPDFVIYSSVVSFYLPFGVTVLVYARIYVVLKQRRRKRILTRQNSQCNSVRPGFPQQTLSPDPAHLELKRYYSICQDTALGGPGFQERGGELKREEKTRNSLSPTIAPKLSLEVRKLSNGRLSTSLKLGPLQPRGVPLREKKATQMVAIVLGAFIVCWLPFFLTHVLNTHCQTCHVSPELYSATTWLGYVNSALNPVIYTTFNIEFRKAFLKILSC
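Agonist-mode cell screen: cells plated at 1500/well and incubated overnight at 37 °C, then exposed to library compounds for 90 min at 37 °C. Detection reagent was added for 30–60 min at room temperature, and luminescence was read.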
ATXN viability = cell viability loss in ATXN counter-screen; 400,000 compounds, 0.49% hits; S2 cells (HEK-293 line with an ATXN2-luciferase reporter) viability, CellTiter-Fluor protease fluorescence, 24 h; Potency, µM (doses to about 56.7 µM), hits mostly cytotoxic; further: potency means the concentration at half of the fitted maximal effect; nearly all actives have a fitted effect of over 40% in size
IL-1B inflam inh = inhibitors of inflammasome signaling (IL-1 beta secretion); THP-1 LPS/ATP IL-1B secretion, AlphaLISA, 16 h; stronger effect = lower value; activity change, % at 57.5 µM; 360,000 compounds, 4.7% hits; in the data active means activity change below about -50%; inconclusive means mostly about -30% to -49%; further: on the % scale 0 is the no-effect control and ±100 the full control effect
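THP-1 cells pretreated 1 hr with compounds (up to 57.5 uM final), then stimulated with LPS (250 ng/mL final) plus ATP (1.25 mM final); secreted IL-1B measured by AlphaLISA after 16 hr, decreased signal indicating inhibition.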
DRD3 antagonist = D3 dopamine receptor (human) antagonism | 360,000 compounds, 2.5% hits | max response, negative = inhibition, % | P35462 | D3R cells, DiscoveRx beta-arrestin luminescence, antagonist mode; stronger effect = lower value; in the data active means max response below about -50%; inconclusive means no clear call, values can overlap the other calls; further: on the % scale 0 is the no-effect control and ±100 the full control effect
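Cells plated overnight at 1500 cells/well, then exposed to library compounds with dopamine controls for 90 minutes at 37 degrees C. DiscoveRx reagent added for 30–60 minutes at room temperature; luminescence read, quantitative HTS format.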
* marks the source's active call; other numbers are inactive results; i = inactive; ? = inconclusive; . = no result shown; ! = not active in a repeat; [ ] = another dose, or the depositor's remark. Unless noted, the call rests on the fitted dose curve; in most records, active means well fitted curve in the direction sought with a large enough effect; inconclusive means small, poorly fitted or top-dose-only effect, or another doubt; inactive means no such curve, though single readings can be large; an effect the other way counts as inactive or inconclusive.

SMILES	Integrin act MD	ATXN2 expr inh	D3 ag	ATXN viability	IL-1B inflam inh	DRD3 antagonist
CCc1c(C)nc(SCC(=O)c2cccs2)c(C#N)c1C	-9%	41%	2	i	-99*	4
C=CCn1c(SCC(=O)N(CC)C2CCS(=O)(=O)C2)nnc1-c1ccccc1 (stereo not given)	31%	-3%	3	?	11	-18
COc1ccc(CCNC(=O)CCc2c(C)nc3cc(-c4ccccc4)nn3c2C)cc1OC	.	?	3	i	.	.
CC(C)c1cc2cc3ccc(=O)oc3cc2o1	-1%	-15%	6	i	-5	3
CCOC(=O)CN1C(=O)CSc2ccc(S(=O)(=O)N3CCCC3)cc21	0%	-5%	-9	i	-52*	-15
O=C(c1ccco1)N1CCN(Cc2ccc(Br)cc2)CC1	20%	-17%	33*	i	0	-2
CNC(=O)C[C@@H]1C(=O)N(CCc2ccccc2)CC1(C)C	-16%	9%	-5	i	10	-9
Cc1nnc(SCC(=O)O)s1	12%	-8%	3	i	7	7
C[C@@H]1CN([C@@H](C)CO)C(=O)Cc2cc(NC(=O)Nc3ccc(F)cc3)ccc2O[C@@H]1CN(C)Cc1ccc(Cl)c(Cl)c1	-9%	?	-39	?	-54*	?
Cc1cc(C)c(-n2[nH]nnc2=S)c(C)c1	?	.	-1	i	0	2
Cc1ccc(C)c(CN2CCC(CNC(=O)Nc3ccc(Br)cc3F)CC2)c1	-57%	20µM*!	-18	?	-83*	-16
CCCCC(CC)CNC(=O)CCCc1nnc2n(CCC)c(=O)c3sccc3n12 (stereo not given)	.	-37%	17	18µM*	.	.
CCc1cccc(C)c1Nc1c(-c2cccc(O)c2)nc2sccn12	.	.	-8	.	.	.
CNC(=O)CC1C(=O)N(c2ccc(Cl)cc2)C(=S)N1CCc1ccc(OC)c(OC)c1 (stereo not given)	-11%	8%	10	i	-50*	16
COc1ccc(C2=NNC(=Nc3cc(S(=O)(=O)N(C)C)ccc3C)SC2)c(OC)c1	-55%	.	12	?	-54*	11
Nc1ccc(N2CCN(CCCCN3C(=O)C4CCCN4C3=O)CC2)cc1 (stereo not given)	-14%	-16%	-4	18µM*	27	-16
COc1ccc(OC)c(Nc2nc(NCCCN(C)C)nc(N)c2[N+](=O)[O-])c1	-53%	?	3	i	-99*	-10
CC1(C)CC(=O)/C(=C\c2cccc([N+](=O)[O-])c2)C(C)(C)N1	-57%	12%	-19	?	-82*	?
Cc1ccc2cc(C)c3nnc(SCC(=O)NCc4ccco4)n3c2c1	-23%	-6%	4	i	-21	6
COc1ccc(C(=O)C(C)OC(=O)CNC(=O)C2CCCCC2)cc1 (stereo not given)	15%	.	1	i	-13	-16
CCN(C(=O)CSc1nnc(Cn2nnc3ccccc32)o1)c1nc(C)cs1	-6%	-4%	0	i	22	-10
O=S(Cc1ccc(Br)cc1)Cc1nnc(SCc2c(F)cccc2Cl)n1-c1ccccc1 (stereo not given)	36%	-9%	-2	i	-62*	?
CCN1CCN(c2nc(N)c([N+](=O)[O-])c(Nc3ccc(C)c(C)c3)n2)CC1	1%	-32%	-35	i	11	0
COc1cc(CN(CCN(C)C)Cc2ccccc2)ccc1OCc1ccccc1	-57%	-16%	-9	i	-63*	-11
COc1ccc(-c2noc(CCC(=O)NCCN3CCN(c4ccccc4F)CC3)n2)cc1	-25%	-20%	5	i	-10	0
SMILES	Integrin act MD	ATXN2 expr inh	D3 ag	ATXN viability	IL-1B inflam inh	DRD3 antagonist
CC(C)Cc1nn2cc(-c3cccc(Br)c3)nc2s1	.	24%	66*	i	.	.
Cc1cc(Nc2cccc([N+](=O)[O-])c2)n2c(nc3ccccc32)c1C#N	-66%	8.9µM*	4	?	-67*	-93*
O=P(C(=NCCO)NO)(N1CCOCC1)N1CCOCC1	22%	.	1	i	11	-2
O=C(c1ccccc1)N1CCN(C(=O)c2nn3c(C(F)(F)F)cc(-c4ccco4)nc3c2Br)CC1	36%	-9%	2	i	-65*	10
Cc1cc(-c2nn(-c3ccccc3F)cc2CN2CCN(c3ccncc3)CC2)c(C)s1	-54%	-37%	-12	?	-85*	-5
Cc1ccc(C(=O)CCC(=O)N(C)CC(=O)Nc2ccccc2Br)cc1	10%	0%	-1	i	-5	10
Cc1csc(Sc2ccc(C(=O)OCC(=O)Nc3ccc(OC(F)(F)F)cc3)cc2[N+](=O)[O-])n1	-56%	10%	2	i	-10	13
COCc1nnc(NC(=O)CC(C)c2ccccc2)s1 (stereo not given)	7%	2%	5	i	0	6
CN1CCN(c2ccc(S(=O)(=O)N3CCCCC3)cc2NC(=O)CCc2ccccc2)CC1	-24%	0%	-6	i	?	1
CNc1ccc(Br)cc(C(=O)/C=C/c2cc(OC)ccc2OC)c1=O	-70%	?	-7	.	-99*	0
Cc1ccc(Cc2nc3ccccc3nc2SCC(=O)N2CCN(c3ccccc3F)CC2)cc1	.	.	3	.	.	.
O=C(Nc1nc(-c2ccc(F)c(F)c2)cs1)C1=COCCO1	-4%	6%	-2	i	-25	-1
Cc1ccccc1C(=O)c1cccn1CC(=O)NCCN1CCN(c2cccc(C)c2C)CC1	-71%	?	0	?	?	?
O=c1c2ccccc2sc2ccc(C#CC3(O)CCCCC3)cc12	-19%	-77%	28	?	?	30
O=C(Nc1ccc(N2CCOCC2)c(S(=O)(=O)Nc2ccccc2Cl)c1)c1ccc(F)cc1	11%	-26%	-8	i	-56*	17
Nc1cccc([N+](=O)[O-])c1	20%	-12%[11.3 µM]	1	i	-17	-11
CC(=O)c1ccc(S(=O)(=O)N2CCn3cccc3C2c2ccc(C)cc2)cc1 (stereo not given)	.	0%	-11	i	.	.
O=c1c2cnn(-c3ccc(F)cc3)c2ncn1Cc1ccccc1Cl	.	-4%	10	?	.	.
Cc1nn(-c2ccc(N3CCOCC3)nn2)c(C)c1CCC(=O)Nc1ccccc1	-23%	20%	-1	i	-8	7
COc1ccc(N2C(=O)N3[C@H](c4cccc(C)c4)[C@@H]4C(=O)N(Cc5ccccc5)C(=O)[C@@H]4[C@]3(Cc3ccccc3)C2=O)cc1	-20%	-3%	31*	i	3	-6
COc1cc2oc(=O)ccc2cc1-c1c(OC)ccc2ccc(=O)oc12	0%	-2%	2	?	3	16

Screening data: PubChem, National Center for Advancing Translational Sciences (NCATS)
